Measurements: PMC5540273 (PLoS ONE, 2017)

Columns and labels:
Conditions in all cases: concentration: 1 μM, replicates: in singlicate; n = 1
ROCK1 = system: ROCK1
ROCK2 = system: ROCK2
ROS1 = system: ROS1
[1] = system: RPS6KA4(Kin.Dom.1-N-terminal)
[2] = system: RPS6KA4(Kin.Dom.2-C-terminal)
[3] = system: RPS6KA5(Kin.Dom.1-N-terminal)
[4] = system: RPS6KA5(Kin.Dom.2-C-terminal)
[5] = system: T1, RSK1(Kin.Dom.1-N-terminal)
T1 construct: gene RPS6KA1

[6] = system: T2, RSK1(Kin.Dom.2-C-terminal)
T2 construct: gene RPS6KA1

[7] = system: T3, RSK2(Kin.Dom.1-N-terminal)
T3 construct: gene RPS6KA3

[8] = system: T4, RSK2(Kin.Dom.2-C-terminal)
T4 construct: gene RPS6KA3

[9] = system: T5, RSK3(Kin.Dom.1-N-terminal)
T5 construct: gene RPS6KA2

[10] = system: T6, RSK3(Kin.Dom.2-C-terminal)
T6 construct: gene RPS6KA2

[11] = system: T7, RSK4(Kin.Dom.1-N-terminal)
T7 construct: gene RPS6KA6

[12] = system: T8, RSK4(Kin.Dom.2-C-terminal)
T8 construct: gene RPS6KA6

S6K1 = system: S6K1
SBK1 = system: SBK1
SGK2 = system: SGK2
SGK3 = system: SGK3
SGK = system: SGK
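Also: KINOMEscan kinase panel screen.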

COc1ccc2nc(-c3cccc(C)n3)nc(Nc3ccncc3)c2c1 [GSK204919]
%Inh (ROCK1): 13% | %Inh (ROCK2): 5% | %Inh (ROS1): 4% | %Inh [1]: 12% | %Inh [2]: 0% | %Inh [3]: 25% | %Inh [4]: 0% | %Inh [5]: 2% | %Inh [6]: 7% | %Inh [7]: 0% | %Inh [8]: 19% | %Inh [9]: 19% | %Inh [10]: 0% | %Inh [11]: 0% | %Inh [12]: 26% | %Inh (S6K1): 1% | %Inh (SBK1): 21% | %Inh (SGK2): 0% | %Inh (SGK3): 0% | %Inh (SGK): 0%

CCn1c(-c2cccnc2O)nc2cnccc21 [SB-736715]
%Inh (ROCK1): 11% | %Inh (ROCK2): 0% | %Inh (ROS1): 0% | %Inh [1]: 0% | %Inh [2]: 0% | %Inh [3]: 0% | %Inh [4]: 0% | %Inh [5]: 0% | %Inh [6]: 0% | %Inh [7]: 4% | %Inh [8]: 1% | %Inh [9]: 0% | %Inh [10]: 13% | %Inh [11]: 0% | %Inh [12]: 15% | %Inh (S6K1): 5% | %Inh (SBK1): 0% | %Inh (SGK2): 0% | %Inh (SGK3): 0% | %Inh (SGK): 0%

Cc1ccc(NC(=O)Nc2cccc(Cl)c2)cc1-c1ccc(C(=O)Nc2ccncc2)cc1 [GSK1398468]
%Inh (ROCK1): 0% | %Inh (ROCK2): 13% | %Inh (ROS1): 0% | %Inh [1]: 24% | %Inh [2]: 0% | %Inh [3]: 10% | %Inh [4]: 39% | %Inh [5]: 23% | %Inh [6]: 0% | %Inh [7]: 0% | %Inh [8]: 0% | %Inh [9]: 5% | %Inh [10]: 1% | %Inh [11]: 0% | %Inh [12]: 16% | %Inh (S6K1): 0% | %Inh (SBK1): 26% | %Inh (SGK2): 0% | %Inh (SGK3): 22% | %Inh (SGK): 0%

COc1ccc(CNC(=O)NC2CCN(c3ccnc(Nc4cc(OC)c(OC)c(OC)c4)n3)C2)cc1 (centres unmarked) [GSK1379748]
%Inh (ROCK1): 20% | %Inh (ROCK2): 31% | %Inh (ROS1): 29% | %Inh [1]: 0% | %Inh [2]: 0% | %Inh [3]: 0% | %Inh [4]: 21% | %Inh [5]: 0% | %Inh [6]: 1% | %Inh [7]: 3% | %Inh [8]: 15% | %Inh [9]: 0% | %Inh [10]: 21% | %Inh [11]: 0% | %Inh [12]: 5% | %Inh (S6K1): 0% | %Inh (SBK1): 0% | %Inh (SGK2): 0% | %Inh (SGK3): 0% | %Inh (SGK): 0%

Fc1cc(Cl)ccc1Nc1ccnc2cc(I)ccc12 [GW551191]
%Inh (ROCK1): 2% | %Inh (ROCK2): 17% | %Inh (ROS1): 0% | %Inh [1]: 10% | %Inh [2]: 0% | %Inh [3]: 13% | %Inh [4]: 0% | %Inh [5]: 8% | %Inh [6]: 50% | %Inh [7]: 11% | %Inh [8]: 32% | %Inh [9]: 0% | %Inh [10]: 0% | %Inh [11]: 0% | %Inh [12]: 87% | %Inh (S6K1): 4% | %Inh (SBK1): 19% | %Inh (SGK2): 4% | %Inh (SGK3): 0% | %Inh (SGK): 8%

O=C(Nc1n[nH]c2nc(-c3nccs3)c(Br)cc12)C1CC1 [SB-742251]
%Inh (ROCK1): 36% | %Inh (ROCK2): 24% | %Inh (ROS1): 0% | %Inh [1]: 0% | %Inh [2]: 0% | %Inh [3]: 0% | %Inh [4]: 11% | %Inh [5]: 9% | %Inh [6]: 0% | %Inh [7]: 11% | %Inh [8]: 0% | %Inh [9]: 19% | %Inh [10]: 0% | %Inh [11]: 0% | %Inh [12]: 2% | %Inh (S6K1): 6% | %Inh (SBK1): 1% | %Inh (SGK2): 12% | %Inh (SGK3): 0% | %Inh (SGK): 0%

O=C(O)COc1ncnc2cc(-c3ccc4[nH]ncc4c3)sc12
%Inh (ROCK1): 27% | %Inh (ROCK2): 61% | %Inh (ROS1): 3% | %Inh [1]: 15% | %Inh [2]: 17% | %Inh [3]: 0% | %Inh [4]: 0% | %Inh [5]: 21% | %Inh [6]: 34% | %Inh [7]: 13% | %Inh [8]: 0% | %Inh [9]: 26% | %Inh [10]: 29% | %Inh [11]: 23% | %Inh [12]: 15% | %Inh (S6K1): 0% | %Inh (SBK1): 45% | %Inh (SGK2): 9% | %Inh (SGK3): 35% | %Inh (SGK): 4%

Cn1ccc2ncnc(Oc3ccc(NC(=O)Nc4ccccc4)cc3)c21
%Inh (ROCK1): 0% | %Inh (ROCK2): 24% | %Inh (ROS1): 15% | %Inh [1]: 21% | %Inh [2]: 0% | %Inh [3]: 0% | %Inh [4]: 2% | %Inh [5]: 0% | %Inh [6]: 0% | %Inh [7]: 0% | %Inh [8]: 0% | %Inh [9]: 12% | %Inh [10]: 0% | %Inh [11]: 0% | %Inh [12]: 0% | %Inh (S6K1): 0% | %Inh (SBK1): 0% | %Inh (SGK2): 7% | %Inh (SGK3): 28% | %Inh (SGK): 1%

Cl.Oc1ccc(-c2nc(-c3ccccc3)[nH]c2-c2ccncc2)cc1 [SB-428218]
%Inh (ROCK1): 70% | %Inh (ROCK2): 61% | %Inh (ROS1): 0% | %Inh [1]: 0% | %Inh [2]: 0% | %Inh [3]: 0% | %Inh [4]: 11% | %Inh [5]: 30% | %Inh [6]: 0% | %Inh [7]: 6% | %Inh [8]: 0% | %Inh [9]: 0% | %Inh [10]: 8% | %Inh [11]: 0% | %Inh [12]: 32% | %Inh (S6K1): 14% | %Inh (SBK1): 0% | %Inh (SGK2): 0% | %Inh (SGK3): 0% | %Inh (SGK): 7%

CC(C)(C)c1ccc(C(=O)Nc2cn3cc(Cl)ccc3n2)cc1
%Inh (ROCK1): 0% | %Inh (ROCK2): 0% | %Inh (ROS1): 0% | %Inh [1]: 7% | %Inh [2]: 5% | %Inh [3]: 0% | %Inh [4]: 0% | %Inh [5]: 0% | %Inh [6]: 20% | %Inh [7]: 26% | %Inh [8]: 28% | %Inh [9]: 0% | %Inh [10]: 23% | %Inh [11]: 45% | %Inh [12]: 22% | %Inh (S6K1): 0% | %Inh (SBK1): 0% | %Inh (SGK2): 6% | %Inh (SGK3): 0% | %Inh (SGK): 8%
